Laboratory results: PubChem BioAssay (NCATS)
Results filed as inconclusive are left out. A call without a number means that no potency is given here. Activity calls are given as the source filed them. Calls follow the shape of the dose curve; as a rule, active = well fitted curve in the direction sought with a large enough effect; inconclusive = small, poorly fitted or top-dose-only effect, or another doubt; inactive = no such curve, though single readings can be large; an effect the other way counts as inactive or inconclusive. Starred links: 1 amine or outer side, 2 acyl side, 3 side chain; linkers in the order of their positions; H or OH if unused. Positions of bridges follow the written chain, without caps; N, C: chain ends. Non-standard residues stand in square brackets, D forms with d. Residues, ends and D or L forms follow the SMILES beside them. Chains are numbered I, II in the order given. Actinocin(9to1) = Cc1c2oc3c(C)ccc(C(=O)[*:1])c3nc-2c(C(=O)[*:2])c(N)c1=O; NMeV = CN[CH](C(=O)O)C(C)C; Sar = CNCC(=O)O

Legend:
[1] = target: Calcium and integrin-binding protein 1 (Homo sapiens) (UniProt Q99828); assay: Primary qHTS for Identification of Calcium Integrin Binding Protein 1 (CIB1) Competitor (AID 1508620);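 also: GST tagged CIB1 binding a fluorescein labelled alphaIIb integrin peptide tracer; top concentration of the series differs between compounds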
How it was run: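 Fluorescence polarization competition: CIB1-GST (1 uM final) preincubated with compound 15 min at room temperature, then FITC-labeled alphaIIb peptide (100 nM final) added for another 15 min. Polarization read at Ex 480/Em 540.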

[2] = Primary qHTS for small molecule stabilizers of the endoplasmic reticulum resident proteome: Secreted ER Calcium Modulated Protein (SERCaMP) assay (AID 1508630)
How it was run: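 The SH-SY5Y reporter protocol was run at 3 concentrations up to 38.3 uM (primary) or 11 concentrations (follow-up): 16 h compound, 100 nM thapsigargin for 4 h, then extracellular luciferase luminescence.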

Calcium and integrin-binding protein 1 (Homo sapiens), sequence (Q99828 whole entry, looked up): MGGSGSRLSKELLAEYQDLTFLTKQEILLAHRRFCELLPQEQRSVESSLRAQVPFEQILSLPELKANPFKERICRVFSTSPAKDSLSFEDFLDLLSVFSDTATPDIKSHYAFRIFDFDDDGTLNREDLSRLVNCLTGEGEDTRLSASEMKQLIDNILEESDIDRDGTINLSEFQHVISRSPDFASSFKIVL

SMILES	Potency [1]	outcome [2]
O=c1c(O)c(-c2ccc(O)c(O)c2)oc2cc(O)ccc12	inactive	inactive
N#Cc1c(NC(=O)c2cccc3ccccc23)sc2c1CCCC2	inactive	inactive
Cn1cc(CNCC2CCN(c3ncc(C(=O)NO)cn3)CC2)c2ccccc21	inactive	inactive
CCc1c(O)cc(O)c(C(=O)c2ccc(OCCN3CCOCC3)c(OC)c2)c1CC(=O)N(CCOC)CCOC	inactive	inactive
C[C@H]1O[C@H](O[C@H]2[C@H](O)[C@@H](O)[C@@H](O[C@H]3[C@H](O)[C@@H](O)C(O)O[C@H]3CO)O[C@H]2CO)[C@H](O)[C@@H](O)[C@H]1N[C@H]1C=C(CO)[C@@H](O)[C@H](O)[C@@H]1O (some centres not stated)	inactive	inactive
Cc1c2oc3c(C)ccc(C(=O)NC4C(=O)NC(C(C)C)C(=O)N5CCCC5C(=O)N(C)CC(=O)N(C)C(C(C)C)C(=O)OC4C)c3nc-2c(C(=O)NC2C(=O)NC(C(C)C)C(=O)N3CCCC3C(=O)N(C)CC(=O)N(C)C(C(C)C)C(=O)OC2C)c(N)c1=O (configuration not stated) (I: TVP[Sar][NMeV] / II: TVP[Sar][NMeV]; ester I:1-I:C, II:1-II:C; linker I:N-II:N via Actinocin(9to1); configuration not given here)	inactive	inactive
CC(=O)SCC(Cc1ccccc1)C(=O)NCC(=O)OCc1ccccc1 (configuration not stated)	inactive	inactive
C=C1CCC2[C@](C)(CO)C(O)CC[C@]2(C)C1CC=C1C(=O)OCC1O (some centres not stated)	inactive	inactive
Cn1c(Nc2ccc(C(F)(F)F)cc2)nc2cc(Oc3ccnc(-c4ncc(C(F)(F)F)[nH]4)c3)ccc21	inactive	inactive
Nc1nc(N)c2nc(-c3cccc(O)c3)c(-c3cccc(O)c3)nc2n1	inactive	inactive
COc1ccc(Nc2cc(-c3cnc(N)nc3)nc(N3CCOCC3)n2)cn1	inactive	inactive
COC(=O)C1C2CC3c4[nH]c5cc(OC)ccc5c4CCN3CC2CC(OC(=O)c2cc(OC)c(OC)c(OC)c2)C1OC (configuration not stated)	inactive	inactive
CC(C)C[C@H](NC(=O)[C@@H](NC(=O)c1cccc(-c2ccccc2)n1)[C@@H](C)O)B(O)O	inactive	inactive
CC(C)(O)[C@H]1CC[C@@](C)([C@H]2[C@@H](O)C[C@@]3(C)[C@@H]4C[C@H](O[C@@H]5O[C@H](CO)[C@@H](O)[C@H](O)[C@@H]5O)[C@H]5C(C)(C)[C@@H](O[C@@H]6OC[C@@H](O)[C@H](O)[C@@H]6O)CC[C@@]56C[C@@]46CC[C@]23C)O1	inactive	inactive
COC(=O)[C@@H]1CC2=CC(=O)CC[C@]2(C)[C@@]23O[C@@H]2C[C@@]2(C)[C@H](CC[C@@]24CCC(=O)O4)[C@@H]13	inactive	inactive
O=[N+]([O-])c1cn2c(n1)OC[C@@H](OCc1ccc(OC(F)(F)F)cc1)C2	inactive	inactive
